Only some compounds are listed: those with a hit (about 7.5% of all), similar ones and a draw of the others.
NPC1 prom act: activates the NPC1 promoter; Huh7 NPC1 promoter luciferase reporter, 24 h; Potency, µM (highest dose often 9.22 µM), usual class: activators; actives 2.4% (n = 320,000); AID 485313; note: nearly all actives have a fitted effect of over 60% in size
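Luminescence read-out of NPC1 promoter-driven luciferase in stably transfected Huh7 cells; compounds delivered in DMSO and left 24 h at 37C, 5% CO2, qHTS titration format.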
Rab9 prom act: activators of Rab9 promoter; AID 485297; Potency, µM (titrated, usually from 9.22 µM), hits mostly activators; actives 2.8% (n = 320,000); Huh7 Rab9 promoter-luciferase reporter, luminescence, 24 h; note: nearly all actives have a fitted effect of over 60% in size
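Stable Rab9-luc Huh7, 1500 cells/well, 2 h settle; cmpd in DMSO, 24 h, 37 °C/5% CO2; luciferase reagent 10 min RT; luminescence.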
ELG1 genotox: inducers of genotoxicity in HEK293T ELG1-luciferase cells | HEK293T ELG1-luciferase reporter, luminescence, 16 h | Potency, µM (doses to about 46 µM), most hits filed as activators | actives 1.3% (n = 330,000) | AID 504466; note: nearly all actives have a fitted effect of over 60% in size
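ELG1-luciferase HEK293T cells, 2,000/well; compound pinned in; 16 hr, 37 °C, 5% CO2; ONE-Glo, 30 min RT; luminescence on CCD imager.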
SMN2 splice up: increases expression of the SMN2 splice variant; HEK293 SMN2-luciferase splicing reporter, luminescence, 30-36 h; Potency, µM (series often up to 46.1 µM), hits mostly activators; actives 2.8% (n = 210,000); AID 1458; note: nearly all actives have a fitted effect of over 55% in size
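HEK293 cells carry an SMN2 minigene-luciferase reporter in which exon 7 inclusion puts luciferase in frame. Cells were seeded at 2000 cells/well, attached for 10-12 hours, then exposed to compounds for 30-36 hours at 37C before ONE-Glo luminescence.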
FLuc modulator: counter-screen for miR-21 project: firefly luciferase inhibitors or activators | Potency, µM (titrated, usually from 57.5 µM), hits mostly inhibitors | P08659 | purified FLuc, Km substrates, luminescence inhibition | actives 6.9% (n = 360,000) | AID 588342; note: nearly all actives have a fitted effect of over 55% in size
Target sequence (P08659 whole entry, looked up): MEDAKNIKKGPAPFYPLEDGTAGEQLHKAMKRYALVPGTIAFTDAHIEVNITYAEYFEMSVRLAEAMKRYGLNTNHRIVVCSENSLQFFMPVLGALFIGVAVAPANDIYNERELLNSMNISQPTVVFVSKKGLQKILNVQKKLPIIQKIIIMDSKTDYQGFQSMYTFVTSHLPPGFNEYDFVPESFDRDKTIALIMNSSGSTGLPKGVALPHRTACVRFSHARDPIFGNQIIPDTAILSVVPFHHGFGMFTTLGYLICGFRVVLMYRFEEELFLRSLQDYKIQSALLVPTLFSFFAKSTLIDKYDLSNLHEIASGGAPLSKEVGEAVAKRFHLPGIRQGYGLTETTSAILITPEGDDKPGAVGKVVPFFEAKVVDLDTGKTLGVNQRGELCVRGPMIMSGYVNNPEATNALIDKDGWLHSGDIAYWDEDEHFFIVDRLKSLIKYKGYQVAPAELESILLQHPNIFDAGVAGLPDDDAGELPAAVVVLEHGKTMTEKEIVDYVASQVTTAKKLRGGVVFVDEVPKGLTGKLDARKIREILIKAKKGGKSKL
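Purified P. pyralis luciferase (10nM final) with 10uM D-luciferin and 10uM ATP (Km levels) in 50mM Tris acetate pH 7.5, 10mM Mg acetate, 0.01% Tween-20, 0.05% BSA; qHTS 6-point titration, ~60 µM downward; luminescence read.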
Numbers stand for hits; – = inactive; ? = inconclusive; · = no result given; [ ] = dose if it differs, or a comment. Calls come from the whole dose curve; as a rule, active = well fitted curve in the direction sought with a large enough effect; inconclusive = small, poorly fitted or top-dose-only effect, or another doubt; inactive = no such curve, though single readings can be large; an effect the other way counts as inactive or inconclusive.

SMILES | NPC1 prom act | Rab9 prom act | ELG1 genotox | SMN2 splice up | FLuc modulator
CCOC(=O)N/N=C/c1c(C)nn(-c2cccc(C(F)(F)F)c2)c1Cl | – | – | – | – | –
O=C(NCCCN1CCCC1=O)C(=O)Nc1cccc(F)c1 | ? | 3.16µM | ? | · | 16.9µM
c1csc(-c2nnc3ccccn23)c1 | – | – | – | 0.0028µM | –
Cc1cc(C(=O)COC(=O)C(C)NC(N)=O)c(C)n1Cc1ccco1 (configuration not stated) | – | – | – | – | 13µM
CC(C)N(C)Cc1nnnn1CC(=O)NCCc1cccc(C(F)(F)F)c1 | – | – | – | · | –
CC1C(O)=C(c2nc3ccccc3[nH]2)C(=N)N1c1ccccc1 (configuration not stated) | – | – | ? | – | 16.9µM
CC(=O)c1sc(-c2ccc(Cl)cc2)cc1N | – | – | ? | · | ?
COc1ccc(CC(=O)NCc2nc3cccnc3n2Cc2ccc(F)cc2)cc1OC | · | · | · | · | –
Nc1nc(SCC(=O)NC2CCCCCC2)[nH]c(=O)c1-c1ccccc1 | – | – | – | – | –
COc1ccc(C(=O)Nc2nc(CC(=O)NCCc3cccc(OC)c3)cs2)cc1 | – | – | – | · | 13µM
CCn1nc(C)c(CNC(=O)C2CCC(=O)N(Cc3ccc(Cl)cc3)C2)c1C (configuration not stated) | – | – | – | · | –
CCn1cc(C(=O)OCC(=O)c2cc(C)n(-c3ccccc3F)c2C)c(=O)c2ccc(C)nc21 | – | – | – | – | ?
Cc1c(Cl)cccc1NC(=O)c1cc(-c2ccccc2O)n[nH]1 | ? | ? | ? | – | 21µM
c1ccc(CCNc2ncnc3c2cnn3-c2ccccc2)cc1 | 3.2µM | 1.6µM | ? | 11µM | 6.7µM
Oc1ccccc1CNc1ccc2c(c1)OCCO2 | – | 3.5µM | ? | · | 12µM
COc1ccc2[nH]c3c(NCCCOC(C)C)ncnc3c2c1 | 1.78µM | 0.794µM | ? | · | 6.01µM
CN(C)C(=O)COc1ncnc2sc(-c3ccccc3)cc12 | – | – | ? | · | ?
Cc1c(Cc2ccccc2)sc(NC(=O)c2ccco2)c1C(N)=O | – | – | – | – | 7.57µM
O=C(CN1C(=O)c2ccccc2C1=O)Nc1ccc(-c2nc3ccccc3o2)cc1 | – | – | – | – | –
O=C(N=C1SC2CS(=O)(=O)CC2N1c1ccc(Br)cc1)C1CCCO1 (configuration not stated) | – | – | – | · | –
COc1ccc(C(=O)Nc2ccccc2C(=O)NC(Cc2c[nH]c3ccccc23)C(=O)O)cc1 (configuration not stated) | – | – | – | – | 15µM
O=C1NC(c2ccc(Br)cc2)=N/C1=C/c1ccco1 | 3.5µM | 2.5µM | ? | 7.1µM | 0.6µM
CC(C)(C)c1ccc(C(=O)NC(=S)Nc2ccc(N3CCOCC3)cc2)cc1 | – | – | – | 2.8µM | –
Cc1ccc(-c2cc(C(=O)N3CCN(S(=O)(=O)c4ccc(Br)s4)CC3)[nH]n2)c(C)c1 | · | · | · | · | –
COC(=O)[C@H](Cc1ccccc1)NC(=O)NCc1cccs1 | – | – | – | – | –
SMILES | NPC1 prom act | Rab9 prom act | ELG1 genotox | SMN2 splice up | FLuc modulator
Cc1nnc(SCC(=O)c2ccc(Cl)cc2)n(N)c1=O | 0.79µM | 1µM | – | 5µM | –
CCOC(=O)c1cnc2c(C)c(Cl)ccc2c1Nc1ccc(N2CCOCC2)cc1 | · | · | · | – | –
CN(C)c1cc2c(cc1NC(=O)c1ccccc1Cl)n(C)c(=O)n2C | – | – | – | · | –
CC(C(N)=O)N1C(=O)c2cccc3cccc1c23 (configuration not stated) | – | – | – | – | –
CCOc1ccc(CN(C(=O)c2cc3ccccc3oc2=O)C2CCS(=O)(=O)C2)cc1 (configuration not stated) | ? | 3.2µM | ? | · | 12µM
CCN=C1S/C(=C\c2cn(CC(=O)NCc3ccco3)c3ccccc23)C(=O)N1CC | – | – | ? | · | –
NC(=S)N/N=C\c1ccccc1OCc1ccccc1 | – | – | – | – | –
O=C(O)COc1ccccc1/C=N/NC(=O)COc1ccc(-c2ccccc2)cc1 | – | – | – | · | 4.8µM
Cc1cc(C)cc(N2C(=O)C3C4C=CC(C4)C3C2=O)c1 (configuration not stated) | – | – | – | – | –[2.3 µM]
O=C(NCc1ccncc1)c1ccc2nc(Cc3ccccc3F)oc2c1 | – | – | – | · | –
Cn1c2ccccc2c2nnc(SCC(=O)Nc3ccccc3F)nc21 | – | – | – | · | –
CC1CCc2c(sc(NC(=O)CSc3nnc(-c4ccccc4)o3)c2C#N)C1 (configuration not stated) | – | – | – | – | –
CCCCC(CC)C(=O)O (configuration not stated) | · | · | · | – | ·
CCCCCCOC(=O)Sc1nc2ccccc2o1 | – | – | – | – | 24µM

Compound activity from PubChem.
